Data on one substance can be found in paper PMC13423814.

The target of this test is HNRNPC (UniProt P07910). The note with it: DSSO, in cells.

In the case of HNRNPR, O43390, the cross-linked residues result is “K374 - K8”.
